System: not listed separately
Assay: small-molecule binders of probe aNOTCH2, primary screen, biochemical, small-molecule microarray, 635/667 nm fluorescence (AID 1121);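 further: score merges feature fluorescence read at 667 nm with its signal to noise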
Details: higher = more signal

| SMILES | composite z-score |
| --- | --- |
| COC(=O)[C@H](CCSC)NC(=O)CC=C[C@@H](C)CO | -0.143 |
| C[C@H]1CC[C@@H](C(=O)O)N[C@@H]1c1cccc(N2CCCC2=O)c1 | -0.14 |
| C#CCCCON=C1C[C@@H](O)[C@@H](O)[C@@H]2[C@@H]3C(=O)N([C@@H](C)c4ccccc4)C(=O)[C@@H]3CC[C@@H]12 | -0.165 |
| COC(=O)[C@H](C)NC(=O)CCC1CC(OC(=O)NCc2ccc3c(c2)OCO3)CC2(CCCC(COC(=O)NCc3ccccc3)O2)O1 (stereo not given in full) | -0.156 |
| CCOC(=O)CCN1C(=O)[C@H]2[C@H]3[C@H](O)[C@H](O)CC(=NNC(=O)OCC)[C@H]3CC[C@H]2C1=O | -0.145 |
| CC(C)(C)N1C(=O)[C@H]2[C@@H]3C(=CC[C@H]2C1=O)C(=O)[C@H]1O[C@H]1[C@H]3O | -0.154 |
| O=C1[C@H]2[C@H]3[C@H](O)[C@H](O)CC(=NO[C@@H]4O[C@H](CO)[C@@H](O)[C@H](O)[C@H]4O)[C@@H]3CC[C@H]2C(=O)N1C1CCCCC1 | -0.141 |
| COc1ccc(COC(=O)NN=C2C[C@@H](O)[C@@H](O)[C@@H]3[C@@H]4C(=O)N([C@@H](C)c5ccccc5)C(=O)[C@@H]4CC[C@@H]23)cc1 | 0.0318 |
| COc1ccc(COC(=O)NN=C2C[C@@H](O)[C@@H](O)[C@@H]3[C@@H]4C(=O)N(Cc5ccccc5)C(=O)[C@@H]4CC[C@@H]23)cc1 | -0.182 |
| CC(C)[C@@H](OCc1ccccc1)[C@H](C)C=NO[C@@H](C)c1cn([C@H](CO)Cc2ccccc2)nn1 | -0.146 |
| CCOC(=O)[C@H](Cc1ccccc1)NC(=O)CCC1CC(OC(=O)NCc2ccc3c(c2)OCO3)CC2(CCCC(COC(=O)NCCOc3ccccc3)O2)O1 (stereo not given in full) | -0.034 |
| COC(=O)[C@H](C)NC(=O)CCC1CC(OC(=O)NCc2ccc3c(c2)OCO3)CC2(CCCC(COC(=O)NCCCN3CCCC3=O)O2)O1 (stereo not given in full) | -0.293 |
| O=C(NN=C1C[C@@H](O)[C@@H](O)[C@@H]2[C@@H]3C(=O)N(Cc4ccc5c(c4)OCO5)C(=O)[C@@H]3CC[C@@H]12)OCc1ccccc1 | -0.0817 |
| CCN1C(=O)[C@H]2[C@H]3[C@H](O)[C@H](O)CC(=NOCC[C@@H]4C=C[C@H](OC(C)=O)[C@@H](COC(C)=O)O4)[C@@H]3CC[C@H]2C1=O | -0.12 |
| COC(=O)[C@H](C)NC(=O)CCC1CC(OC(=O)NCc2ccc3c(c2)OCO3)CC2(CCCC(COC(=O)NCCC(C)C)O2)O1 (stereo not given in full) | -0.114 |
| CO[C@H]1COC(=O)CC=C[C@H](C)[C@H](OC)COC(=O)[C@@H](C)NC(=O)CC=C[C@@H]1C | -0.164 |
| O=C1C=C[C@@H](O)[C@@H]2[C@@H]3C(=O)N(Cc4ccccc4)C(=O)[C@@H]3CC[C@@H]12 | -0.132 |
| CCOC(=O)[C@H](Cc1ccccc1)NC(=O)CCC1CC(OC(=O)NCc2ccc3c(c2)OCO3)CC2(CCCC(COC(=O)NCCc3ccc(Cl)cc3)O2)O1 (stereo not given in full) | -0.125 |
| COc1ccc(-c2cnnc(CCCn3ccnc3-c3ccccc3)n2)cc1 | -0.126 |
| CCOC(=O)NN=C1C[C@@H](O)[C@@H](O)[C@@H]2[C@@H]3C(=O)N(c4ccc(F)cc4F)C(=O)[C@@H]3CC[C@H]12 | -0.107 |
| C#CCCCON=C1C[C@@H](O)[C@@H](O)[C@@H]2[C@@H]3C(=O)N(CC)C(=O)[C@@H]3CC[C@H]12 | -0.148 |
| C[C@H]1CC[C@@H](C(=O)O)N[C@@H]1c1ccc(C#Cc2ccccc2)cc1 | -0.0907 |
| COC(=O)[C@H](C)NC(=O)CCC1CC(OC(=O)NCc2cccc3ccccc23)CC2(CCCC(COC(=O)NCc3ccccc3)O2)O1 (stereo not given in full) | -0.104 |
| CC(=O)OC[C@H]1O[C@H](CC=NOC[C@@H](O)[C@H]2O[C@@H]3OC(C)(C)O[C@@H]3[C@H]2O)C=C[C@@H]1OC(C)=O | -0.0934 |

Target: Carbonic anhydrase 2 (Homo sapiens) (UniProt P00918)
Assay: CAII small-molecule binders, profiling panel, biochemical, small-molecule microarray, Alexa647-labelled CAII (AID 1122)
Details: CAII-A647 binding fluorescence, higher = more signal

| SMILES | composite z-score |
| --- | --- |
| COCC#Cc1ccc([C@@H]2N[C@H](C(=O)O)CC[C@H]2C)cc1 | -0.148 |
| C#CCCCON=C1[C@H]2CCn3c(=O)n([C@@H](CC)c4ccccc4)c(=O)n3[C@H]2[C@H](O)[C@@H]2O[C@H]12 | 0.59 |
| O=C1CCCC=C1C(O)C1CCCCC1 (stereo not given) | -0.102 |
| C[C@@H](c1ccccc1)N1C(=O)[C@H]2[C@H]3[C@H](O)[C@H](O)CC(=NOC[C@@H](O)COCc4ccco4)[C@H]3CC[C@H]2C1=O | -0.578 |
| CCOC(=O)[C@H](CC(C)C)NC(=O)CCC1CC(OC(=O)NCCc2ccc(F)cc2)CC2(CCCC(COC(=O)NCc3cccc4ccccc34)O2)O1 (stereo not given in full) | 0.276 |
| COC(=O)[C@H](C)NC(=O)CCC1CC(OC(=O)NCCc2ccc(F)cc2)CC2(CCCC(COC(=O)NCCc3ccccc3OC)O2)O1 (stereo not given in full) | 0.244 |
| CCOC(=O)CCN1C(=O)[C@H]2[C@H]3[C@H](O)[C@H](O)CC(=NOCC(C)C)[C@@H]3CC[C@H]2C1=O | -0.52 |
| CC[C@@H](c1ccccc1)n1c(=O)n2n(c1=O)[C@H]1[C@H](O)[C@@H]3O[C@@H]3C(=NOCc3ccccc3)[C@H]1CC2 | 0.178 |
| COc1ccc(O[C@H]2C=C[C@@H](c3ccccc3)O[C@@H]2CON=C(C)CCN2CCCc3nc(C)c(C)cc32)cc1 | 0.437 |
| COC(OC)[C@@H](C)[C@H](OC)[C@@H](C)[C@H](OC)c1ccccc1 | -0.552 |
| CC(CCN1CCc2nc(-c3ccccc3)c(-c3ccccc3)cc2C1)=NO[C@@H](C)c1cc(-c2c(C)cc(C)cc2C)no1 | 0.0148 |
| CO[C@H]1COC(=O)CCC[C@H](C)[C@H](OC)COC(=O)CC=C[C@@H]1C | -0.515 |
| COC(=O)[C@H](CCSC)NC(=O)CC=C[C@@H](C)CO | 0.0952 |
| C[C@H]1CC[C@@H](C(=O)O)N[C@@H]1c1cccc(N2CCCC2=O)c1 | -0.192 |
| C#CCCCON=C1C[C@@H](O)[C@@H](O)[C@@H]2[C@@H]3C(=O)N([C@@H](C)c4ccccc4)C(=O)[C@@H]3CC[C@@H]12 | 0.717 |
| COC(=O)[C@H](C)NC(=O)CCC1CC(OC(=O)NCc2ccc3c(c2)OCO3)CC2(CCCC(COC(=O)NCc3ccccc3)O2)O1 (stereo not given in full) | 0.192 |
| CCOC(=O)CCN1C(=O)[C@H]2[C@H]3[C@H](O)[C@H](O)CC(=NNC(=O)OCC)[C@H]3CC[C@H]2C1=O | 0.505 |
| CC(C)(C)N1C(=O)[C@H]2[C@@H]3C(=CC[C@H]2C1=O)C(=O)[C@H]1O[C@H]1[C@H]3O | -0.444 |

| SMILES | composite z-score |
| --- | --- |
| O=C1[C@H]2[C@H]3[C@H](O)[C@H](O)CC(=NO[C@@H]4O[C@H](CO)[C@@H](O)[C@H](O)[C@H]4O)[C@@H]3CC[C@H]2C(=O)N1C1CCCCC1 | -0.121 |
| COc1ccc(COC(=O)NN=C2C[C@@H](O)[C@@H](O)[C@@H]3[C@@H]4C(=O)N([C@@H](C)c5ccccc5)C(=O)[C@@H]4CC[C@@H]23)cc1 | 0.171 |
| COc1ccc(COC(=O)NN=C2C[C@@H](O)[C@@H](O)[C@@H]3[C@@H]4C(=O)N(Cc5ccccc5)C(=O)[C@@H]4CC[C@@H]23)cc1 | -0.359 |
| CC(C)[C@@H](OCc1ccccc1)[C@H](C)C=NO[C@@H](C)c1cn([C@H](CO)Cc2ccccc2)nn1 | -0.227 |
| CCOC(=O)[C@H](Cc1ccccc1)NC(=O)CCC1CC(OC(=O)NCc2ccc3c(c2)OCO3)CC2(CCCC(COC(=O)NCCOc3ccccc3)O2)O1 (stereo not given in full) | 0.109 |
| COC(=O)[C@H](C)NC(=O)CCC1CC(OC(=O)NCc2ccc3c(c2)OCO3)CC2(CCCC(COC(=O)NCCCN3CCCC3=O)O2)O1 (stereo not given in full) | 0.167 |
| O=C(NN=C1C[C@@H](O)[C@@H](O)[C@@H]2[C@@H]3C(=O)N(Cc4ccc5c(c4)OCO5)C(=O)[C@@H]3CC[C@@H]12)OCc1ccccc1 | -0.141 |
| CCN1C(=O)[C@H]2[C@H]3[C@H](O)[C@H](O)CC(=NOCC[C@@H]4C=C[C@H](OC(C)=O)[C@@H](COC(C)=O)O4)[C@@H]3CC[C@H]2C1=O | 0.385 |
| COC(=O)[C@H](C)NC(=O)CCC1CC(OC(=O)NCc2ccc3c(c2)OCO3)CC2(CCCC(COC(=O)NCCC(C)C)O2)O1 (stereo not given in full) | 0.226 |
| CO[C@H]1COC(=O)CC=C[C@H](C)[C@H](OC)COC(=O)[C@@H](C)NC(=O)CC=C[C@@H]1C | -0.54 |
| O=C1C=C[C@@H](O)[C@@H]2[C@@H]3C(=O)N(Cc4ccccc4)C(=O)[C@@H]3CC[C@@H]12 | -0.0331 |
| CCOC(=O)[C@H](Cc1ccccc1)NC(=O)CCC1CC(OC(=O)NCc2ccc3c(c2)OCO3)CC2(CCCC(COC(=O)NCCc3ccc(Cl)cc3)O2)O1 (stereo not given in full) | 0.151 |
| COc1ccc(-c2cnnc(CCCn3ccnc3-c3ccccc3)n2)cc1 | 0.536 |
| CCOC(=O)NN=C1C[C@@H](O)[C@@H](O)[C@@H]2[C@@H]3C(=O)N(c4ccc(F)cc4F)C(=O)[C@@H]3CC[C@H]12 | -0.0212 |
| C#CCCCON=C1C[C@@H](O)[C@@H](O)[C@@H]2[C@@H]3C(=O)N(CC)C(=O)[C@@H]3CC[C@H]12 | 0.728 |
| C[C@H]1CC[C@@H](C(=O)O)N[C@@H]1c1ccc(C#Cc2ccccc2)cc1 | 0.863 |
| COC(=O)[C@H](C)NC(=O)CCC1CC(OC(=O)NCc2cccc3ccccc23)CC2(CCCC(COC(=O)NCc3ccccc3)O2)O1 (stereo not given in full) | 0.288 |
| CC(=O)OC[C@H]1O[C@H](CC=NOC[C@@H](O)[C@H]2O[C@@H]3OC(C)(C)O[C@@H]3[C@H]2O)C=C[C@@H]1OC(C)=O | 0.298 |

Reference: PubChem BioAssay
